Assay [1] has as its target Rap guanine nucleotide exchange factor 3 (Homo sapiens) (UniProt O95398). Put plainly: Confirmatory qHTS for antagonist of cAMP-regulated guanine nucleotide exchange factor 3 (EPAC1) (AID 1645880). Further: nearly all actives have a fitted effect of over 55% in size. Further: potency means the concentration at half of the fitted maximal effect.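 On activity, negative = inhibition: plate controls were DMSO only for no effect and full effect of the ATA control for full effect.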 The settings on record: EPAC1 Rap1B-BODIPY-GDP exchange, fluorescence; activity, negative = inhibition: at 115 µM (top of the series). The method in brief: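 Released BODIPY-GDP fluoresces less than Rap1-bound BODIPY-GDP; the signal is followed at 480/540 nm at 5-min intervals over 30 min, after 5 min at room temperature. Reactions contain 100 nM EPAC1, 250 nM RAP1B-BODIPY-GDP and 50 uM GDP; results are normalized to ATA and DMSO.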
In general terms: qHTS replaces the single test concentration by a dilution series.

For assay [2] the target is unchanged. Put plainly: Confirmatory qHTS for agonist of cAMP-regulated guanine nucleotide exchange factor 3 (EPAC1) (AID 1645881). Further: nearly all actives have a fitted effect of over 75% in size. Further: potency means the concentration at half of the fitted maximal effect.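 On activation: EPAC1 catalysed release of BODIPY-GDP from Rap1B seen as fluorescence loss; 100% = effect of cAMP agonist control.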
Assay [3] concerns the target Rap guanine nucleotide exchange factor 4 (Homo sapiens) (UniProt Q8WZA2). Nature of the assay: Confirmatory qHTS for agonist of cAMP-regulated guanine nucleotide exchange factor 4 (EPAC2) (AID 1645884).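 Further: nucleotide exchange releases bodipy-GDP from Rap1 and this lowers its fluorescence; nearly all actives have a fitted effect of over 65% in size.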 Further: potency means the concentration at half of the fitted maximal effect. On activation: on the % scale 0 is the no-effect control and ±100 the full control effect.
For assay [4], the target named is Rap guanine nucleotide exchange factor 3 (Homo sapiens) (UniProt O95398). Put plainly: Counterscreen qHTS for antagonist of cAMP-regulated guanine nucleotide exchange factor 3 (EPAC1) (AID 1645888). Further: % of control where 0% means no effect. An outline of the steps:
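Measured: fluorescence of BODIPY-GDP bound to Rap1B, which falls as exchange proceeds. Conditions include 50 uM competing GDP, 5 and 30 min reads, and a later cAMP challenge for antagonist detection.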
In general terms: A counterscreen serves to expose hits that act by an unwanted route or on another target.

Structures are written as SMILES. Records with an inconclusive call do not appear. A number with no mark means an inactive call. Activity calls are given as the source filed them. The call rests on the fitted dose curve; in most records, active means well fitted curve in the direction sought with a large enough effect; inconclusive means small, poorly fitted or top-dose-only effect, or another doubt; inactive means no such curve, though single readings can be large; an effect the other way counts as inactive or inconclusive.

Rap guanine nucleotide exchange factor 3 (Homo sapiens), sequence (O95398 whole entry, looked up): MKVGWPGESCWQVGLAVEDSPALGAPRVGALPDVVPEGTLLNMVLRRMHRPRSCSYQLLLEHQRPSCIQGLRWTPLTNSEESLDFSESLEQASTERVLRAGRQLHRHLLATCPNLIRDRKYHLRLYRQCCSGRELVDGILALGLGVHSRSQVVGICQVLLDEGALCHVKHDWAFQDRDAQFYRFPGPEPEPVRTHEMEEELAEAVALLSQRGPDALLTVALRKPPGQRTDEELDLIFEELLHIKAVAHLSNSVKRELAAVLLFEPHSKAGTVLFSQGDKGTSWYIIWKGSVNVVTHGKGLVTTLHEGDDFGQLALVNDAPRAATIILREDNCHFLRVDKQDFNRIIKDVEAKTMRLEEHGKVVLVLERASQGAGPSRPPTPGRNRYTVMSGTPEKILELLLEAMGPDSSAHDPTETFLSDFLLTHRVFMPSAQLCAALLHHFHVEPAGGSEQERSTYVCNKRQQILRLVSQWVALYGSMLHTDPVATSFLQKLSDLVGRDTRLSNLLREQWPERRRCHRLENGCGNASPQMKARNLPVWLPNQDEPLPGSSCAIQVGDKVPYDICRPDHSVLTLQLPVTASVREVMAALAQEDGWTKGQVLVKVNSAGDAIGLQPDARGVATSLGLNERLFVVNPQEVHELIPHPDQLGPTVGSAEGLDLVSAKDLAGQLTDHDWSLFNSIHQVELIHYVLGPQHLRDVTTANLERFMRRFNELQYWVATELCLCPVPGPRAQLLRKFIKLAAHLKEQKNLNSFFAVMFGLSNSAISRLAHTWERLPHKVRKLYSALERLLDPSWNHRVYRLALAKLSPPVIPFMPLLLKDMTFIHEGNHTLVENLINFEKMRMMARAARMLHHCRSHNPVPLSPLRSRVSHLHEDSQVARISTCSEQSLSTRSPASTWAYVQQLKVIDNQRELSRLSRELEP
Rap guanine nucleotide exchange factor 4 (Homo sapiens), sequence (Q8WZA2 whole entry, looked up): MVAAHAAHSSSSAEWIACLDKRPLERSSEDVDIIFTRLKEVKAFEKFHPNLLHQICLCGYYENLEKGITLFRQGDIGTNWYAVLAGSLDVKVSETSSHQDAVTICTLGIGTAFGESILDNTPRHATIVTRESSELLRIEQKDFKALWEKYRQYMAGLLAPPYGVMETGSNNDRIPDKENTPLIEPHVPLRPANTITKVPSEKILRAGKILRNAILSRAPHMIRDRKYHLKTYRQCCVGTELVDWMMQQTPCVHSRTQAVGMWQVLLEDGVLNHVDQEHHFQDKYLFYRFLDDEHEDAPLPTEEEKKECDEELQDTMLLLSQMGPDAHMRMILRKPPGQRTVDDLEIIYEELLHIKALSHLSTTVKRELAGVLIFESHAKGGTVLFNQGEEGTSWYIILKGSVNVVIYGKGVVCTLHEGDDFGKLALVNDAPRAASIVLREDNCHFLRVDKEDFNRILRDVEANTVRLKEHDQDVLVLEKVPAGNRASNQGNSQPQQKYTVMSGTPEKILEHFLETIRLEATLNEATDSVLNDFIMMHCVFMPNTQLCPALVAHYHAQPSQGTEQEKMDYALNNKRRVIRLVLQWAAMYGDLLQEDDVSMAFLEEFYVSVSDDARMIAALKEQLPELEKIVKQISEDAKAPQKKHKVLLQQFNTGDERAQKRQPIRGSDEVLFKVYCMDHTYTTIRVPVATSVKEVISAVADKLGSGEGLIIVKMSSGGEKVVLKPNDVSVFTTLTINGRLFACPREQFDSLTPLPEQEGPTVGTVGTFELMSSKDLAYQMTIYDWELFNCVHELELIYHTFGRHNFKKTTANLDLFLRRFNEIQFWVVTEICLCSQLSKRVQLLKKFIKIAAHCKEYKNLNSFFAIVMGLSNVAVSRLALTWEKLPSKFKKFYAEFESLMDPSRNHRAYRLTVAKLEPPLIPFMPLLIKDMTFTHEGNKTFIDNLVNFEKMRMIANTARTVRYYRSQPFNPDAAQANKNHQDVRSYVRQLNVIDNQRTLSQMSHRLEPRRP

Consider `COC(=O)/C(=C/Nc1ccc(O)cc1)[N+](=O)[O-]`, for which the Potency entry in assay [1], in assay [2], in assay [3] and in assay [4] was “inactive” each time.
Regarding `COc1ccc(-c2csc(NC(=O)c3ccccc3NS(=O)(=O)c3ccc(F)c(F)c3)n2)cc1`, the Potency in assay [1] was 22.4 µM (active). Moreover, the Potency result in assay [2] was “inactive”. Also, in assay [3], the activation is -1.62% [at 17.1 µM, percent relative to cAMP agonist control]. Also, the activity change, negative = inhibition in assay [4] is -3.56% [at 30.8 µM].
In the case of `CCCc1nc2c3ccccc3ccn2c1CC(C)(C)C`, the Potency result in assay [1], in assay [2], in assay [3] and in assay [4] was “inactive” each time.
With `Cc1ccc(-c2nnc(Nc3ccc4c(c3)OCO4)c3ccccc23)cc1S(N)(=O)=O`, the Potency in assay [1] is 47.8 µM (active). Also, the Potency result in assay [2], in assay [3] and in assay [4] was “inactive” throughout.
On to `Cc1ccc2oc(=O)c(/C=C(\O)c3ccco3)nc2c1`, for which the Potency result in assay [1] and in assay [4] was “inactive” each time. Besides, the Potency in assay [2] was 89.1 µM (active); in assay [3], 100 µM (active).
`CCN(CC)c1ccc2cc(-c3nnc(-c4cccc(Cl)c4)o3)c(=O)oc2c1`: the Potency entry in assay [1] and in assay [4] was “inactive” each time. The values for the Potency in assay [2] and in assay [3] were 44.7 µM (active) and 35.5 µM (active), respectively.
`O=C(/C=C/c1ccco1)NCC1OCCc2ccccc21` (stereo not given): the Potency in assay [1] was 19 µM (active). Further, the Potency entry in assay [2], in assay [3] and in assay [4] was “inactive” throughout.
On to `COc1cc(/C=C2\C(=N)N3N=C(S(C)(=O)=O)SC3=NC2=O)ccc1OS(=O)(=O)c1ccc(C)cc1`, for which the Potency in assay [1] is 60.1 µM (active). Also, the Potency entry in assay [2], in assay [3] and in assay [4] was “inactive” throughout.
Regarding `CC(C)CSC1=NSC2=NC(=O)/C(=C\c3coc4ccccc4c3=O)C(=N)N12`, the Potency entry in assay [1], in assay [2] and in assay [4] was “inactive” throughout. Besides, in assay [3], the Potency was 112 µM (active).
With `COc1ccc(/C=C2\N=C(SC)N(c3ccccc3OC)C2=O)cc1`, the Potency result in assay [1] and in assay [2] was “inactive” in each case. Also, the activation in assay [3] was 7.24% [at 17.1 µM, percent relative to cAMP agonist control]. The activity change, negative = inhibition in assay [4] is -8.08% [at 30.8 µM].
Regarding `COc1cc(/C=C2\COC/C(=C\c3ccc(O)c(OC)c3)C2=O)ccc1O`, the Potency in assay [1] is 23.9 µM (active). The Potency entry in assay [2], in assay [3] and in assay [4] was “inactive” each time.
In the case of `CC(=O)c1ccc(N2CCN(C(=O)/C=C/c3ccc4ccccc4n3)CC2)cc1`, the Potency result in assay [1], in assay [2] and in assay [4] was “inactive” each time. The Potency in assay [3] was 89.1 µM (active).
`Cc1cc(S(=O)(=O)N2CCN(CC(=O)N(C)Cc3ccccc3)CC2)ccc1Br`: the Potency result in assay [1], in assay [2], in assay [3] and in assay [4] was “inactive” each time.
In the case of `CCC(=O)N1CCc2cc(OC)c(OC)cc2C1COc1ccc(F)cc1` (stereo not given), the Potency entry in assay [1] and in assay [2] was “inactive” throughout. In assay [3], the activation is 5.75% [at 17.1 µM, percent relative to cAMP agonist control]. The activity change, negative = inhibition in assay [4] was -5.57% [at 30.8 µM].
For the compound `COc1ccc2c(c1)C(CC(C)=O)N(c1ccc(-c3cccnc3)cc1)C(c1ccsc1)=C2` (stereo not given), the Potency result in assay [1], in assay [2], in assay [3] and in assay [4] was “inactive” each time.
Take `CC(=O)C1C(=O)C=C(c2cccs2)CC1c1ccccc1` (stereo not given): the Potency entry in assay [1] and in assay [2] was “inactive” each time. Also, in assay [3], the activation was -4.19% [at 17.1 µM, percent relative to cAMP agonist control]. Also, the activity change, negative = inhibition in assay [4] is 2.3% [at 30.8 µM].
For the compound `Cc1cccc(C)c1-n1nnnc1C(c1ccnc2ccccc12)N(CCC#N)Cc1ccccc1` (stereo not given), the Potency result in assay [1], in assay [2], in assay [3] and in assay [4] was “inactive” throughout.
Regarding `CCCCCCc1cc2cc(-c3nnc(-c4ccc(C)cc4)o3)c(=O)oc2cc1O`, the Potency result in assay [1], in assay [2], in assay [3] and in assay [4] was “inactive” throughout.
As to `CC(C)C(NC(=O)c1ccccc1)C(=O)OCn1nnc2ccccc2c1=O` (stereo not given), the Potency result in assay [1], in assay [2], in assay [3] and in assay [4] was “inactive” throughout.
`Cc1cc(Nc2ccccc2)c2c([N+](=O)[O-])ccc(C)c2n1`: the Potency result in assay [1], in assay [2], in assay [3] and in assay [4] was “inactive” throughout.
For the compound `COc1cc(CN2C(=O)C(C)ON=C2c2cccs2)cc(OC)c1` (stereo not given), the Potency result in assay [1], in assay [2], in assay [3] and in assay [4] was “inactive” throughout.
For the compound `Cc1ccc([N+](=O)[O-])cc1NC(=O)c1ccc(-c2ccccc2)cc1`, the Potency entry in assay [1], in assay [2], in assay [3] and in assay [4] was “inactive” in each case.
With `O=C(c1ccco1)N1CCn2cccc2C1c1ccccc1` (stereo not given), the Potency result in assay [1], in assay [2], in assay [3] and in assay [4] was “inactive” throughout.
As to `CC(=O)N1CCc2c(sc(NC(=O)CS(=O)(=O)c3ccc(F)cc3)c2C(N)=O)C1`, the Potency result in assay [1], in assay [2], in assay [3] and in assay [4] was “inactive” each time.
As for `COc1cc(/C=C2\C(=O)N(c3cccc(C(=O)O)c3)N=C2C)ccc1OCc1ccccc1`, in assay [1], the Potency is 37.9 µM (active). For the same compound, the Potency result in assay [2], in assay [3] and in assay [4] was “inactive” throughout.
Regarding `Cc1nc2ccccc2c(=O)n1N(c1ccccc1)c1ccccc1`, the Potency result in assay [1] and in assay [2] was “inactive” each time. In assay [3], the activation is -5.22% [at 17.1 µM, percent relative to cAMP agonist control]. The activity change, negative = inhibition in assay [4] was 9.75% [at 30.8 µM].
`Cc1cc2oc(=O)c(CC(=O)O)c(C)c2c2occ(C(C)(C)C)c12`: the Potency result in assay [1], in assay [2], in assay [3] and in assay [4] was “inactive” in each case.
With `COC(=O)C1=CN(Cc2cccs2)C=C(C(=O)OC)C1c1cccc(O)c1`, the Potency result in assay [1], in assay [2], in assay [3] and in assay [4] was “inactive” throughout.
In the case of `COC(=O)C1=CN(c2c(C)cc(C)cc2C)C(N)=C(C#N)C1c1cccc(F)c1` (stereo not given), the Potency result in assay [1], in assay [2], in assay [3] and in assay [4] was “inactive” throughout.
Turning to `COCCN(C(=O)c1cc2c(s1)CCCCC2)c1c(N)n(Cc2ccccc2)c(=O)[nH]c1=O`, the Potency entry in assay [1], in assay [2], in assay [3] and in assay [4] was “inactive” in each case.

The record behind these values is PubChem BioAssay (NCATS).
